Bioassay records as filed in PubChem BioAssay.
Hits are enriched below; roughly 19% of the tested compounds scored in any of these assays.
IL1B secr inh: blocks inflammasome-driven IL-1 beta release; THP-1 LPS/ATP IL-1B secretion, AlphaLISA, 16 h; stronger effect = lower value; activity change, % at 57.5 µM; 4.7% of 360,000 active; AID 743279; in the data active = activity change below about -50%; inconclusive = mostly about -30% to -49%
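THP-1 cells pretreated 1 hr with compounds (up to 57.5 uM final), then stimulated with LPS (250 ng/mL final) plus ATP (1.25 mM final); secreted IL-1B measured by AlphaLISA after 16 hr, decreased signal indicating inhibition.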
DT40 TDP1 CPT: DT40-hTDP1 cell growth loss with CPT. chicken DT40 Tdp1-/-;hTDP1 cells + 20 nM CPT, ATP luminescence, 48 h. Potency, µM (series often up to 46.2 µM), most hits filed as inhibitors. 12% of 420,000 active; also: nearly all actives have a fitted effect of over 55% in size
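Cell growth measured by CellTiter-Glo luminescence after a minimum 48 h, 37 C compound exposure with 20 nM CPT in Tdp1-knockout DT40 cells stably expressing hTDP1, seeded 400/well; qHTS titration format.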
DT40 TDP1 no CPT: qHTS for Inhibitors of human tyrosyl-DNA phosphodiesterase 1 (TDP1): qHTS in cells in absence of CPT | DT40 Tdp1-/- hTDP1 cells, no CPT, ATP luminescence, 48 h | Potency, µM (titrated, usually from 46.2 µM), hits mostly inhibitors | 15% of 420,000 active | AID 686978, 2013; also: nearly all actives have a fitted effect of over 55% in size
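Compound effects on proliferation are scored in DT40 Tdp1-/-;hTDP1 cells in the absence of CPT. ATP levels (CellTiter-Glo luminescence) are recorded after a ≥48 hr, 37 °C incubation.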
HT1080 IDH1KD tx: toxicity to HT-1080 IDH1 knockdown cells (counter line) | HT-1080 IDH1 knockdown viability, ATP luminescence, 48 h | Potency, µM (titrated, usually from 46.1 µM), hits mostly cytotoxic | 2% of 360,000 active
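In this qHTS, HT-1080 cells depleted of IDH1 are exposed for 48 h at 37 °C to compound titrations. Toxicity is scored from CellTiter-Glo luminescence, with DMSO as full viability and medium alone as none.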
uPA generation: cell surface uPA generation inhibition; AID 540303; Potency, µM (doses to about 38.3 µM), usual class: inhibitors; 0.31% of 330,000 active; cell surface uPA generation assay, qHTS; active = well fitted inhibition curve with a large enough effect; inconclusive = small, poorly fitted or top-dose-only effect; inactive = no such curve, though single readings can be large or run the other way; tested in mouse RAW 264.7 cells; also: nearly all actives have a fitted effect of over 55% in size
HT1080-NT tox: kills 2HG-producing HT-1080-NT fibrosarcoma cells; 1.6% of 360,000 active; HT-1080-NT fibrosarcoma viability, CellTiter-Glo ATP luminescence, 48 h; AID 686970; Potency, µM (top dose mostly 46.1 µM), actives largely listed as cytotoxic;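 also: NT is the 2HG producing partner of a matched IDH1 knockdown line; nearly all actives have a fitted effect of over 55% in size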
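Viability of the 2HG-overproducing fibrosarcoma line after 48 hours of compound exposure at 37 degrees C was determined by luminescence with CellTiter-Glo, and concentration-effect curves were then fitted and categorized.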
Numbers stand for hits; [ ] = dose if it differs, or a comment. Unless noted, calls follow the shape of the dose curve; as a rule, active = well fitted curve in the direction sought with a large enough effect; inconclusive = small, poorly fitted or top-dose-only effect, or another doubt; inactive = no such curve, though single readings can be large; an effect the other way counts as inactive or inconclusive.

O=C(CSc1ccc(-c2cccs2)nn1)Nc1cccc(F)c1 was read as DT40 TDP1 CPT 15µM and DT40 TDP1 no CPT 23µM.
Screening CCCSc1cc(NCCOC(=O)CCC)c([N+](=O)[O-])c2nonc12 returned IL1B secr inh inactive, DT40 TDP1 CPT 2.6µM, DT40 TDP1 no CPT 4.6µM, HT1080 IDH1KD tx inconclusive, uPA generation inactive and HT1080-NT tox inactive.
`CCn1cc(C(=O)NCc2cccnc2)c(=O)c2cc(F)c(N3CCN(C(=O)c4ccco4)CC3)cc21` gave IL1B secr inh inactive, DT40 TDP1 CPT 21µM, DT40 TDP1 no CPT 21µM, HT1080 IDH1KD tx inactive, uPA generation inactive and HT1080-NT tox inactive.
Screening COc1ccc(OCc2ccc(-c3nc(C#N)c(N4CCN(C)CC4)o3)o2)cc1 returned DT40 TDP1 CPT inconclusive and DT40 TDP1 no CPT 14.6µM.
For CCn1c(-c2ccc(C)cc2)nn(CC(=O)NCCc2ccccc2)c1=S the results were IL1B secr inh inactive, DT40 TDP1 CPT 2.9µM, DT40 TDP1 no CPT 2.9µM, HT1080 IDH1KD tx inactive, uPA generation inactive and HT1080-NT tox inactive.
`O=C(Nc1cccc(OC(F)(F)F)c1)C1Cc2c(-c3cccc(F)c3)ccnc2O1` (centres undefined) gave IL1B secr inh -89, DT40 TDP1 CPT inconclusive, DT40 TDP1 no CPT inconclusive, HT1080 IDH1KD tx inconclusive and HT1080-NT tox inconclusive.
Screening Cn1c(=O)cc(OCCCC(=O)Nc2ccc(F)cc2)c2ccccc21 returned DT40 TDP1 CPT 13µM and DT40 TDP1 no CPT 15µM.
For COc1ccc(NC(=O)c2oc3ccccc3c2NC(=O)Cc2coc3cc(C)ccc23)cc1 the results were DT40 TDP1 CPT inconclusive and DT40 TDP1 no CPT 12µM.
`C=CC(=O)Nc1cccc(Nc2nc(N[C@H]3CC[C@H](N(C)C)CC3)nc3c2ncn3C(C)C)c1` gave IL1B secr inh inactive, DT40 TDP1 CPT 0.15µM, DT40 TDP1 no CPT 0.21µM, HT1080 IDH1KD tx 0.65µM, uPA generation inconclusive and HT1080-NT tox inconclusive.
Screening C=CCOc1ccc(C=CC(=O)c2c(O)c(OC)c(OC)c(OC)c2OC)cc1 returned IL1B secr inh -102.2, DT40 TDP1 CPT 16.4µM, DT40 TDP1 no CPT 16.4µM, HT1080 IDH1KD tx inactive, uPA generation inactive and HT1080-NT tox inactive.
Screening CCc1ccc(NC(=O)NCC2CCN(c3ccc(OC)cc3)C2)cc1 (centres undefined) returned IL1B secr inh inactive, DT40 TDP1 CPT 9.2µM, DT40 TDP1 no CPT inactive, HT1080 IDH1KD tx inactive, uPA generation inactive and HT1080-NT tox inactive.
Screening O=c1cnnc(SCc2ccc([N+](=O)[O-])cc2)[nH]1 returned IL1B secr inh inactive, DT40 TDP1 CPT inactive, DT40 TDP1 no CPT inactive, HT1080 IDH1KD tx inactive, uPA generation inactive and HT1080-NT tox inactive.
`Cc1ccc(CNC(=O)CN2C(=O)CSc3ccc(S(=O)(=O)N(C)C)cc32)cc1` gave DT40 TDP1 CPT inconclusive and DT40 TDP1 no CPT inactive.
`CCc1cccc(NC(=O)c2ccc(CNS(=O)(=O)c3ccc4c(c3)C(C)(C)C(=O)N4C)cc2)c1` gave DT40 TDP1 CPT inconclusive and DT40 TDP1 no CPT 16µM.
`O=C1[C@H]2[C@H](C=CC[C@H]2C(=O)N2CCN(c3ccccc3)CC2)CCN1Cc1ccccc1` gave IL1B secr inh inactive, DT40 TDP1 CPT inconclusive, DT40 TDP1 no CPT 14µM, HT1080 IDH1KD tx inactive, uPA generation inactive and HT1080-NT tox inactive.
Screening COc1cc2oc(=O)cc(-c3ccc(-c4ccc(C)cc4)cc3)c2c(OC)c1OC returned IL1B secr inh inactive, DT40 TDP1 CPT inconclusive, DT40 TDP1 no CPT inconclusive, HT1080 IDH1KD tx inactive, uPA generation inactive and HT1080-NT tox inactive.
For Cc1ccn2c(=O)c(NC(=O)c3ccc(Br)o3)c(C)nc2c1 the results were IL1B secr inh inactive, DT40 TDP1 CPT inactive, DT40 TDP1 no CPT inactive, HT1080 IDH1KD tx inactive, uPA generation inactive and HT1080-NT tox inactive.
CCCCn1nc(C(=O)NCc2ccccc2CN2CCCC2)c2ccccc2c1=O was read as IL1B secr inh inactive, DT40 TDP1 CPT inconclusive, DT40 TDP1 no CPT inconclusive, HT1080 IDH1KD tx inactive, uPA generation inactive and HT1080-NT tox inactive.
Screening O=C(c1ccco1)N(Cc1cc2ccccc2[nH]c1=O)CC1CCCO1 (centres undefined) returned IL1B secr inh inactive, DT40 TDP1 CPT inactive, DT40 TDP1 no CPT inactive, HT1080 IDH1KD tx inactive, uPA generation inactive and HT1080-NT tox inactive.
For Cc1nc(C)c(C(=O)Nc2ccc(Oc3ccccc3)cc2)o1 the results were IL1B secr inh inactive, DT40 TDP1 CPT inconclusive, DT40 TDP1 no CPT 15µM, HT1080 IDH1KD tx inactive, uPA generation inactive and HT1080-NT tox inconclusive.
Screening COCC(C)N=C1NN=C(c2c[nH]c3ccccc23)CS1 (centres undefined) returned IL1B secr inh -79.7, DT40 TDP1 CPT inactive, DT40 TDP1 no CPT inactive, HT1080 IDH1KD tx inactive, uPA generation inactive and HT1080-NT tox inactive.
`CC1CC(C)CN(S(=O)(=O)c2cc3c4c(c2)CCC(=O)N4CCC3)C1` (centres undefined) gave IL1B secr inh inactive, DT40 TDP1 CPT inconclusive, DT40 TDP1 no CPT 18µM, HT1080 IDH1KD tx inactive, uPA generation inactive and HT1080-NT tox inactive.
CC(C)C(NC(=O)OCc1ccccc1)C(=O)NC1CCCCC1 (centres undefined) was read as IL1B secr inh inactive, DT40 TDP1 CPT inactive, DT40 TDP1 no CPT inactive, HT1080 IDH1KD tx inactive, uPA generation inactive and HT1080-NT tox inactive.
Screening COC(=O)CC(=O)CSc1nc2c(cc1C#N)CCCCC2 returned IL1B secr inh inactive, DT40 TDP1 CPT inactive, DT40 TDP1 no CPT inactive, HT1080 IDH1KD tx inactive, uPA generation inactive and HT1080-NT tox inactive.
`Cc1ccc(NC(=O)CN(C)C(=O)Cc2ccc3c(c2)CCC3)cc1` gave IL1B secr inh inactive, DT40 TDP1 CPT inconclusive, DT40 TDP1 no CPT inactive, HT1080 IDH1KD tx inactive, uPA generation inactive and HT1080-NT tox inactive.
For COC(=O)C[C@H]1C=C[C@H](NC(=O)Nc2ccccc2F)[C@@H](CO)O1 the results were IL1B secr inh inactive, DT40 TDP1 CPT inactive, DT40 TDP1 no CPT inactive, HT1080 IDH1KD tx inactive and HT1080-NT tox inactive.
O=S(=O)(c1ccccc1Br)N(CC(O)COCc1ccccc1)C1CC1 (centres undefined) was read as IL1B secr inh inactive, DT40 TDP1 CPT inconclusive, DT40 TDP1 no CPT inactive, HT1080 IDH1KD tx inactive, uPA generation inactive and HT1080-NT tox inactive.
Screening CC(C)n1[nH]c2ccccc2c1=O returned IL1B secr inh inactive, DT40 TDP1 CPT inactive, DT40 TDP1 no CPT inactive, HT1080 IDH1KD tx inactive and HT1080-NT tox inactive.
